The results in this text go back to PubChem BioAssay.

Active and inactive are the calls of the source.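 The calls were made as follows, unless noted: active = fluorescence slope after compound addition differing from the mean of all screened samples at 99.7% confidence, in either direction; inactive = the rest.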

Assay [1] can be described thus: inhibitors of TNFa-induced NFkB p65 translocation, primary screen, imaging, HUVEC, MLSMR starter and 10KST1 sets (AID 438;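 active = inhibition above 20% together with a positive visual image hit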;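 also: compound added about 3h40 before a 20 min TNFalpha stimulation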;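 as to inhibition: signal is the nuclear over cytoplasmic p65 intensity ratio per well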). To be noted: HUVEC TNFa-induced p65 nuclear translocation; cell count: measured here: nuclei count (cytotoxicity indicator), at 2.08 µM; inhibition: at 2 µM, stronger effect = higher value, 0% TNFa-plus-vehicle, 100% no-TNFa wells.
Assay [2] in a line: reduction of polyQ htt aggregates in cells – imaging, exon1htt(103Q)mCFP cells, high-content imaging, primary screen (AID 483;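 active = visual image review flags a hit and inhibition of aggregation exceeds 20%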;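 also: compound exposure lasted 3 days before fixation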;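 as to nuclei count: percent of the per-plate median nuclei count of sample wells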). To be noted: exon1htt(103Q)mCFP cell line, aggregate imaging, at 2 µM; inhibition of aggregation: stronger effect = higher value; nuclei count: measured here: cell count, toxicity.
Assay [3] in a line: endothelial E-selectin expression blockers – imaging, HUVEC, immunofluorescence, MLSMR starter and 10KST1 sets, primary screen (AID 487;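 active = visually confirmed hit in the image check and inhibition above 20%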;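 as to inhibition: signal is fraction of cell area covered by stained E-selectin grains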;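 as to nuclei count: 100% = median nuclei count of all wells on the same plate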). Conditions: HUVEC TNFalpha-induced E-selectin immunofluorescence imaging, at 2 µM; inhibition: stronger effect = higher value; nuclei count: measured here: cell number, toxicity.
The target in assay [4] is Voltage-gated potassium channel subunit beta-2 (Rattus norvegicus) (UniProt P62483). Nature of the assay: inhibitors of rat Kvbeta2 reductase activity – biochemical, NADPH fluorescence, primary screen (AID 622;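 active = fluorescence slope higher than the sample average by over 3 SD, cut at about -0.22 in these data, passing the limit was not always enough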;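 also: slope of raw intensity against log time taken from 70 to 1610 s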). Conditions: recombinant KvBeta, 4-cyanobenzaldehyde reduction, at 10 µM, stronger effect = higher value.
Sequence of Voltage-gated potassium channel subunit beta-2 (Rattus norvegicus) (P62483 whole entry, looked up): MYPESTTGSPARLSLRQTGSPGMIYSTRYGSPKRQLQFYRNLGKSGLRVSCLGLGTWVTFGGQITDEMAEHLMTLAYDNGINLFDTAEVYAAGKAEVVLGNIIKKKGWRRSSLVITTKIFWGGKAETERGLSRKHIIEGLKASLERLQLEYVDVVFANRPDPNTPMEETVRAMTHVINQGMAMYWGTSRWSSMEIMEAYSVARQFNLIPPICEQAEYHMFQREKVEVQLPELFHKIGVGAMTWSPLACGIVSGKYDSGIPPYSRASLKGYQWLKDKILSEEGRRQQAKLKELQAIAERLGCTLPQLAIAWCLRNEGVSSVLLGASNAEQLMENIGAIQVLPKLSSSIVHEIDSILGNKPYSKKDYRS
The target is the same in assay [5]. Nature of the assay: enhancers of rat Kvbeta2 NADPH turnover – biochemical, NADPH fluorescence, primary screen (AID 623;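 active = NADPH fluorescence slope more negative than the mean of all samples by about 3 SD, 99.7% confidence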;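 also: fluorescence intensity change per second fitted from 20 to 320 s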). Conditions: Recombinant KvBeta, NADPH fluorescence decrease slope, 10 min; at 10 µM; stronger effect = lower value.
For assay [6], the target named is Alpha-2C adrenergic receptor (Homo sapiens) (UniProt P18825). Nature of the assay: compounds altering alpha2C-coupled GIRK flux – cell-based, HEK293 alpha2C/GIRK1/2, thallium flux, primary screen (AID 624).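 Also: slope of fluorescence ratio to pre-addition baseline per second over 15 to 24 s.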 To be noted: thallium flux BTC fluorescence, at 10 µM, actives lie on both sides.
Sequence of Alpha-2C adrenergic receptor (Homo sapiens) (P18825 whole entry, looked up): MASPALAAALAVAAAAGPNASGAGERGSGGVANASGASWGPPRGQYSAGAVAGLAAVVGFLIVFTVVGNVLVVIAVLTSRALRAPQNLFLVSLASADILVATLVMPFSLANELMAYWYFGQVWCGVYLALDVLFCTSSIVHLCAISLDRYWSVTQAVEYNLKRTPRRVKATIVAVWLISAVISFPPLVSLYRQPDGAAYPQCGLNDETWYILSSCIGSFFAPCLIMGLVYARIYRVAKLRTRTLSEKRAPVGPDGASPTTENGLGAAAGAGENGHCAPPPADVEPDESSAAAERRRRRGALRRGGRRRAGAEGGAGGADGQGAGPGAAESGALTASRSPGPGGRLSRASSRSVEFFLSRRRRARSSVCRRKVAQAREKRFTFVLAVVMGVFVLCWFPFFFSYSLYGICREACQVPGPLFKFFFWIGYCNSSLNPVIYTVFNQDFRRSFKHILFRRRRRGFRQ
Assay [7] in a line: blockers of RIG-like receptor reporter activation – cell-based, Sendai virus stimulus, luciferase, 10K MLSCN set, TLR/RLR signaling modifier project, primary screen (AID 602276;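 active = inhibition at or above 50% at 10 µM; inactive = inhibition below 50%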;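 also: firefly luciferase from ISG56 promoter only with Renilla not read in this screen; 0% = Sendai virus plus DMSO and 100% = medium plus DMSO without virus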). Conditions: HEK293 RL24 IRF3 luciferase reporter, at 10 µM, stronger effect = higher value.
Assay [8] in a line: TLR3 IRF3 reporter activation blockers – cell-based, poly I:C stimulus, luciferase, 10K MLSCN set, primary screen (AID 602277;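 active = inhibition of the reporter signal at or above 50%; inactive = inhibition below 50%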). Conditions: HEK293-TLR3 RL24 IRF3 luciferase reporter, at 10 µM, stronger effect = higher value. On the technique in general: A reporter such as luciferase makes a cellular process visible.

The term inhibition denotes the drop in the measured response relative to a control, in per cent. For the compound `Cn1c(=O)c2c(nc(CN3CCCCC3)n2CCc2ccccc2)n(C)c1=O`, the cell count in assay [1] was found to be 363. Besides, the inhibition is -1% (inactive) in assay [1], -3.5% (inactive) in assay [3], -6.67% (inactive) in assay [7] and -8.47% (inactive) in assay [8]. Also, in assay [2], the inhibition of aggregation was -29.9% (inactive). For the same compound, the nuclei count in assay [2] amounted to 79%; in assay [3], 158%. In assay [4], the fluorescence slope was -0.572 (inactive). The NADPH fluorescence slope in assay [5] was -1.3e-05 (inactive). The slope in assay [6] is 0.00323 (inactive).
On to `Cc1cccc(N2CCN(C(=O)c3cc4ccccc4oc3=O)CC2)c1C`, for which the cell count in assay [1] was 712. For the same compound, the inhibition in assay [1] was -2.8% (inactive); in assay [3] it was -22.9% (inactive); in assay [7], -10.3% (inactive); in assay [8], -10.8% (inactive). Further, in assay [2], the inhibition of aggregation is -28.9% (inactive). Moreover, the nuclei count in assay [2] was found to be 93.7%; in assay [3], 117%. In addition, the fluorescence slope in assay [4] is -0.565 (inactive). In assay [5], the NADPH fluorescence slope is -2.1e-05 (inactive). Moreover, the slope in assay [6] was 0.00624 (inactive).
Turning to `CCOC(=O)N1CCN(CC(=O)c2c(C)[nH]c3ccccc23)CC1`, the cell count in assay [1] turned out to be 349. Besides, the inhibition is 10.5% (inactive) in assay [1], -113% (inactive) in assay [3], 0.348% (inactive) in assay [7] and 6.29% (inactive) in assay [8]. For the same compound, the inhibition of aggregation in assay [2] is -5.3% (inactive). Further, the nuclei count stood at 92.4% in assay [2] and 143% in assay [3]. In addition, the fluorescence slope in assay [4] was -0.491 (inactive). Besides, the NADPH fluorescence slope in assay [5] is -6.3e-05 (inactive). Also, in assay [6], the slope is 0.00584 (inactive).
For the compound `Oc1ccc(Cl)cc1-c1cc(-c2ccccc2)n[nH]1`, the cell count in assay [1] worked out at 524. Besides, the inhibition in assay [1] was -11.4% (inactive); in assay [3], -6.5% (inactive); in assay [7] it was -23.7% (inactive); in assay [8], -37% (inactive). Also, in assay [2], the inhibition of aggregation is 26.3% (inactive). Moreover, the nuclei count was 81.5% in assay [2] and 80.2% in assay [3]. Further, the fluorescence slope in assay [4] is -0.557 (inactive). The NADPH fluorescence slope in assay [5] is -1.3e-05 (inactive). The slope in assay [6] was 0.00732 (inactive).
In the case of `CCCC(=O)Nc1nnc(CC(=O)OCC)s1`, in assay [1], the cell count was found to be 799. Moreover, the inhibition is -7.3% (inactive) in assay [1], -35.4% (inactive) in assay [3], -5.88% (inactive) in assay [7] and 15.8% (inactive) in assay [8]. Also, in assay [2], the inhibition of aggregation is 11% (inactive). The nuclei count in assay [2] is 95.6%; in assay [3], 113%. The fluorescence slope in assay [4] is -0.614 (inactive). In addition, the NADPH fluorescence slope in assay [5] was 1.3e-05 (inactive). Moreover, in assay [6], the slope is 0.00516 (inactive).
On to `COc1ccc(-n2ncc3c(N4CCN(c5cccc(C)c5C)CC4)ncnc32)cc1`, for which the cell count in assay [1] was 589. Moreover, the inhibition in assay [1] is -4.7% (inactive); in assay [3], -22% (inactive); in assay [7], 5.95% (inactive); in assay [8] it was 27.1% (inactive). The inhibition of aggregation in assay [2] is -12.6% (inactive). The results for the nuclei count in assay [2] and in assay [3] were 111% and 105%, respectively. Further, the fluorescence slope in assay [4] is -0.566 (inactive). Besides, the NADPH fluorescence slope in assay [5] was -3.6e-05 (inactive). Further, in assay [6], the slope was 0.0072 (inactive).
Take `O=C(c1cnccn1)N(c1ccccc1)C1(C(=O)NC2CCCC2)CCCCC1`: the cell count in assay [1] was determined as 630. For the same compound, the inhibition was -15.7% (inactive) in assay [1], -31.9% (inactive) in assay [3], 6.65% (inactive) in assay [7] and 16.5% (inactive) in assay [8]. Also, the inhibition of aggregation in assay [2] is 4.8% (inactive). For the same compound, the nuclei count worked out at 96.4% in assay [2] and 116% in assay [3]. Also, in assay [4], the fluorescence slope was -0.518 (inactive). Further, the NADPH fluorescence slope in assay [5] is -5.8e-05 (inactive). In addition, in assay [6], the slope was 0.00495 (inactive).
With `O=C(C1CCN(c2nnnn2-c2ccccc2)CC1)N1CCN(c2ccccc2)CC1`, in assay [1], the cell count amounted to 618. Besides, the inhibition is -33.7% (inactive) in assay [1], -35.9% (inactive) in assay [3], 8.57% (inactive) in assay [7] and 22.4% (inactive) in assay [8]. The inhibition of aggregation in assay [2] was -1.1% (inactive). The nuclei count in assay [2] was 98.3%; in assay [3], 112%. The fluorescence slope in assay [4] is -0.602 (inactive). The NADPH fluorescence slope in assay [5] was -5.4e-05 (inactive). Besides, in assay [6], the slope is 0.00667 (inactive).
`Cc1cccc(OCCCC(=O)O)c1`: the cell count in assay [1] stood at 438. The inhibition in assay [1] was 1.4% (inactive); in assay [3], -57.9% (inactive); in assay [7] it was -5.29% (inactive); in assay [8] it was 8.09% (inactive). In assay [2], the inhibition of aggregation was -12.7% (inactive). The nuclei count worked out at 101% in assay [2] and 116% in assay [3]. For the same compound, the fluorescence slope in assay [4] was -0.584 (inactive). Further, the NADPH fluorescence slope in assay [5] is -3.6e-05 (inactive). Besides, in assay [6], the slope was 0.00464 (inactive).
`COC(=O)c1ccccc1OCC(=O)NC1CCCCC1`: the cell count in assay [1] turned out to be 400. Besides, the inhibition in assay [1] is 2.8% (inactive); in assay [3] it was -140% (inactive); in assay [7] it was -18.9% (inactive); in assay [8] it was -61.5% (inactive). Besides, the inhibition of aggregation in assay [2] is -13.9% (inactive). In addition, the nuclei count in assay [2] amounted to 110%; in assay [3] it was 112%. Also, the fluorescence slope in assay [4] was -0.511 (inactive). In addition, in assay [5], the NADPH fluorescence slope was -1.1e-05 (inactive). The slope in assay [6] is 0.00395 (inactive).
Take `CCCC(=O)NCCc1cc2c(C)ccc(C)c2[nH]c1=O`: the cell count in assay [1] turned out to be 592. Also, the inhibition is -4.8% (inactive) in assay [1], -9% (inactive) in assay [3], 9% (inactive) in assay [7] and 10.9% (inactive) in assay [8]. For the same compound, in assay [2], the inhibition of aggregation is -1.1% (inactive). The results for the nuclei count in assay [2] and in assay [3] were 114% and 117%, respectively. The fluorescence slope in assay [4] was -0.557 (inactive). For the same compound, the NADPH fluorescence slope in assay [5] is -2.9e-05 (inactive). Moreover, in assay [6], the slope is 0.00601 (inactive).
For `COc1cc(OC)cc(-c2nnc(SCC(=O)Nc3cc(C)on3)o2)c1`, the cell count in assay [1] was found to be 230. Besides, the inhibition in assay [1] is 0.6% (inactive); in assay [3], -264% (inactive); in assay [7], 7.23% (inactive); in assay [8], 31.7% (inactive). The inhibition of aggregation in assay [2] is 32.6% (inactive). The nuclei count in assay [2] stood at 77.5%; in assay [3], 111%. In addition, the fluorescence slope in assay [4] is -0.347 (inactive). The NADPH fluorescence slope in assay [5] is -2.3e-05 (inactive). Moreover, the slope in assay [6] was 0.00422 (inactive).
With `CCn1cc(C(=O)N2CCOCC2)c(=O)c2cc(S(=O)(=O)N(C)C3CCCCC3)ccc21`, in assay [1], the cell count was 518. Besides, the inhibition in assay [1] was 7.1% (inactive); in assay [3] it was -29.5% (inactive); in assay [7] it was 12.2% (inactive); in assay [8], 28.4% (inactive). Further, the inhibition of aggregation in assay [2] is 3.9% (inactive). The nuclei count in assay [2] turned out to be 84.2%; in assay [3], 87.7%. For the same compound, in assay [4], the fluorescence slope was -0.581 (inactive). Further, the NADPH fluorescence slope in assay [5] is -7.6e-06 (inactive). For the same compound, the slope in assay [6] was 0.00672 (inactive).
In the case of `O=S(=O)(Nc1ccccn1)c1ccc(Oc2ccccc2)cc1`, in assay [1], the cell count was determined as 248. Also, the inhibition in assay [1] is -6.3% (inactive); in assay [3], -2.9% (inactive); in assay [7], 16.9% (inactive); in assay [8], 20.6% (inactive). Besides, the inhibition of aggregation in assay [2] is 0.4% (inactive). The nuclei count is 59.1% in assay [2] and 93.8% in assay [3]. For the same compound, the fluorescence slope in assay [4] is -0.598 (inactive). Besides, the NADPH fluorescence slope in assay [5] is -1.6e-05 (inactive). Further, the slope in assay [6] was 0.0052 (inactive).
